Common to all, as to assay: NCI-60 one-dose screen, 48 h (100 = growth as untreated, 0 = no growth, -100 = all killed)
Holding throughout (conditions): 10 µM unless noted

Assay [1] relates to HCT-15 colon.
For assay [2], the system named is HT29 colon.
For assay [3], the system named is SNB-75 CNS.
In assay [4] the test system is SNB-19 CNS.
Assay [5] relates to U251 CNS.
Assay [6] relates to PC-3 prostate.
The test system of assay [7] is SK-MEL-5 melanoma.
The subject of assay [8] is UACC-62 melanoma.
Assay [9] concerns LOX IMVI melanoma.
Assay [10] concerns SK-MEL-28 melanoma.
In assay [11] the test system is SK-MEL-2 melanoma.
In assay [12] the test system is SN12C renal.
Assay [13] deals with UO-31 renal.
Assay [14] has as its system TK-10 renal.
In assay [15] the test system is CAKI-1 renal.
Assay [16] deals with A498 renal.
For assay [17], the system named is CCRF-CEM leukemia.
Assay [18] has as its system MOLT-4 leukemia.
The subject of assay [19] is EKVX NSCLC.
The test system of assay [20] is ACHN renal.

These results are taken from PubChem BioAssay (NCI).

SMILES strings stand for the structures. “And” between values parts separate entries of the source, which are not always exact repeats. Equal entries are not always repeated. Compounds without any hit were thinned out: in the full panel of roughly 83,000, 20% have a hit.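 Each cell line was grown in a 96-well plate and treated with one concentration of compound for 48 hours. Values below 10 were considered active.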 The source made the active and inactive calls.

On to `CN(C)c1ccc(/C=C(\C#N)c2ccccc2)cc1`, for which the growth in assay [1] was 26.3% (inactive) and 29.3% (inactive) and 29.4% (inactive); in assay [2], 12.4% (inactive) and 6.06% (active) and 3.67% (active); in assay [3] it was 4.23% (active) and 15.8% (inactive); in assay [4], 61.4% (inactive) and 52.5% (inactive) and 35.8% (inactive); in [5] it was 18.5% (inactive) and 32.3% (inactive) and 23.9% (inactive); in [6], 18.9% (inactive) and 36% (inactive) and 19.5% (inactive). Also, the growth was 31.6% (inactive) and 26.3% (inactive) and 19.4% (inactive) in [7]; 32.6% (inactive) and 21.9% (inactive) and 22.2% (inactive) in [8]; 51.1% (inactive) and 41.1% (inactive) and 42.4% (inactive) in assay [9]; 97.7% (inactive) and 70.6% (inactive) and 64.5% (inactive) in assay [10]; -36% (active) and 11.7% (inactive) and 22.8% (inactive) in [11]; 66.5% (inactive) and 62.2% (inactive) and 39.1% (inactive) in [12]. The growth in assay [13] is 29.1% (inactive) and 53.1% (inactive) and 42.5% (inactive); in assay [14] it was 57.8% (inactive) and 43.1% (inactive) and 54.9% (inactive); in assay [15] it was 41.1% (inactive) and 43.3% (inactive); in [16], 63.6% (inactive) and 29.8% (inactive) and 0.464% (active); in [17] it was -17.2% (active) and 23.6% (inactive) and 6.64% (active); in [18], 25.2% (inactive) and 35.6% (inactive) and 34.9% (inactive).

Take `O=C(Cc1cccc2ccccc12)N/N=C/c1ccc2c(c1)CCC2`: the growth in assay [1] was 56.6% (inactive); in assay [2] it was 62.4% (inactive); in assay [3], 80.2% (inactive); in assay [4], 92.1% (inactive); in assay [5] it was 69.9% (inactive); in assay [6], 74.2% (inactive). For the same compound, the growth was 80.6% (inactive) in [7]; 54.3% (inactive) in [8]; 69.6% (inactive) in assay [9]; 81.4% (inactive) in assay [10]; 84.6% (inactive) in assay [11]; 78.8% (inactive) in assay [19]. The growth in [12] was 84% (inactive); in assay [14], 89.4% (inactive); in assay [20] it was 83.4% (inactive); in [15], 66.1% (inactive); in [16], 72.7% (inactive); in [17] it was 65.2% (inactive). For the same compound, the growth in assay [18] is 47.9% (inactive).

With `CNC(=O)c1ccc(C)c(-n2c(C)cc(OCc3ccc(F)cc3F)c(Br)c2=O)c1`, the growth in assay [1] is 91% (inactive) and 97.1% (inactive); in assay [2], 56.4% (inactive) and 76.5% (inactive); in assay [3], 63.3% (inactive) and 86.1% (inactive); in assay [4], 75.8% (inactive) and 91.1% (inactive); in [5], 80.1% (inactive) and 78.6% (inactive); in assay [6], 74.8% (inactive) and 66.5% (inactive). In addition, the growth in assay [7] is 56.4% (inactive) and 87.9% (inactive); in [8], 56.5% (inactive) and 73.4% (inactive); in [9], 83.2% (inactive) and 93.6% (inactive); in assay [10], 104% (inactive) and 97.9% (inactive); in [11], 89.3% (inactive); in [19], 78.7% (inactive) and 87.7% (inactive). For the same compound, the growth is 83.7% (inactive) and 86.1% (inactive) in assay [12]; 52.5% (inactive) and 71.8% (inactive) in assay [13]; 74.6% (inactive) and 102% (inactive) in assay [14]; 62.9% (inactive) and 79.1% (inactive) in assay [15]; 78.7% (inactive) in [16]; 77.4% (inactive) and 89.1% (inactive) in [17]. Moreover, in assay [18], the growth was 78.8% (inactive) and 91.8% (inactive).

With `CO/N=C/C=C\C(=O)N/C=C/C[C@H]1/C=C/[C@H](O)/C=C\C=C\c2cccc(O)c2C(=O)O1`, the growth is 11.9% (inactive) and 16.7% (inactive) in assay [1]; 9.82% (active) and 7.92% (active) in assay [2]; 25.2% (inactive) and -14.6% (active) in assay [3]; 68.3% (inactive) and 56.7% (inactive) in [4]; 33.3% (inactive) and 32.2% (inactive) in assay [5]; 37.5% (inactive) and 25.3% (inactive) in assay [6]. In addition, the growth in [7] is -70.6% (active) and -68.6% (active); in assay [8] it was -1.1% (active) and -43.6% (active); in [9], -45.7% (active) and -73.7% (active); in [10] it was 32.1% (inactive); in assay [11], 5.72% (active) and -20.7% (active); in assay [12], 48.5% (inactive) and 40.9% (inactive). For the same compound, the growth was 53.9% (inactive) and 52% (inactive) in assay [14]; 31.1% (inactive) and 22.4% (inactive) in [20]; 9.88% (active) and 2.94% (active) in assay [15]; 44.1% (inactive) and 10.3% (inactive) in [16]; 33% (inactive) and 32.7% (inactive) in assay [17]; 27.7% (inactive) and 14.6% (inactive) in [18].

For the compound `CCN(CC)CCOc1ccc(/C=N/Nc2nc3c([nH]2)c(=O)n(C)c(=O)n3C)cc1`, the growth is 97.2% (inactive) and 103% (inactive) in assay [1]; 99.9% (inactive) and 91.4% (inactive) in [2]; 88.4% (inactive) and 90.3% (inactive) in assay [3]; 98.5% (inactive) and 102% (inactive) in assay [4]; 98.6% (inactive) and 113% (inactive) in assay [5]; 99.4% (inactive) and 88.5% (inactive) in assay [6]. Besides, the growth was 102% (inactive) and 107% (inactive) in assay [7]; 94.2% (inactive) and 99.8% (inactive) in [8]; 104% (inactive) and 92.3% (inactive) in assay [9]; 102% (inactive) and 107% (inactive) in assay [11]; 99.1% (inactive) and 95.8% (inactive) in assay [19]; 98.9% (inactive) and 96.5% (inactive) in [12]. For the same compound, the growth in assay [13] was 80.8% (inactive) and 79.6% (inactive); in assay [14], 94.2% (inactive) and 101% (inactive); in assay [20] it was 102% (inactive) and 94.6% (inactive); in [15], 118% (inactive) and 85.6% (inactive); in [16], 88.5% (inactive) and 88.9% (inactive); in assay [17], 83.5% (inactive) and 103% (inactive). Further, the growth in [18] is 88.4% (inactive) and 102% (inactive).

For the compound `COc1ccccc1/C=N\N=C(N/N=C/c1ccccc1OC)N/N=C/c1ccccc1OC`, the growth in assay [1] was 55.9% (inactive) and 32.1% (inactive); in assay [2], 23.7% (inactive) and 12.9% (inactive); in assay [3], 86.7% (inactive) and 71.1% (inactive); in [4], 59% (inactive) and 23.7% (inactive); in [5], 39.3% (inactive) and 15.3% (inactive); in assay [6], 41.2% (inactive) and 19.7% (inactive). In addition, the growth in assay [7] was 69.8% (inactive) and -91.3% (active); in assay [8], 55.5% (inactive) and 19.7% (inactive); in assay [9], 28.6% (inactive); in [10] it was 78.8% (inactive) and 64.5% (inactive); in assay [11], 47.5% (inactive) and 31.8% (inactive); in assay [12] it was 77.2% (inactive) and 28.4% (inactive). Besides, the growth in [13] was 50.4% (inactive) and -10.3% (active); in [14] it was 110% (inactive) and 57.7% (inactive); in assay [20], 63.8% (inactive) and 40.6% (inactive); in [15], 43.6% (inactive) and 33.7% (inactive); in assay [16] it was 100% (inactive) and 72.2% (inactive); in [17], 39.9% (inactive) and 23.4% (inactive). Besides, the growth in assay [18] is 31.1% (inactive) and 8.9% (active).

`O=C(CCc1ccc(O)cc1)N/N=C/c1cc(Br)ccc1O`: the growth was 28.7% (inactive) in [1]; 98.4% (inactive) in [2]; 79.4% (inactive) in assay [3]; 69.6% (inactive) in assay [4]; 49.2% (inactive) in assay [5]; 38.8% (inactive) in assay [6]. The growth in assay [7] was 45.3% (inactive); in [8] it was 37.7% (inactive); in [9] it was 21.1% (inactive); in [10], 69.5% (inactive); in assay [11], 80.7% (inactive); in assay [19], 91% (inactive). The growth in assay [12] was 63.7% (inactive); in assay [14] it was 88.9% (inactive); in assay [20], 27% (inactive); in assay [15], 18.7% (inactive); in [16] it was 78.5% (inactive); in assay [17], 13.3% (inactive). Also, in assay [18], the growth was 8.16% (active).

As for `NC(=S)NN=C1CCC(C2CCCCC2)CC1` (stereo not drawn), the growth in assay [1] is 61.9% (inactive) and 66.1% (inactive); in assay [2] it was 90% (inactive) and 79.7% (inactive); in assay [3], 76.4% (inactive) and 92.8% (inactive); in assay [4] it was 96% (inactive) and 102% (inactive); in assay [5], 93.7% (inactive) and 95.1% (inactive); in [6], 89% (inactive) and 74.1% (inactive). Also, the growth was 87.3% (inactive) and 87.8% (inactive) in assay [7]; 79.6% (inactive) and 88.3% (inactive) in assay [8]; 99.8% (inactive) in [9]; 91.5% (inactive) and 110% (inactive) in [10]; 96% (inactive) and 90.2% (inactive) in assay [11]; 78.9% (inactive) and 82.6% (inactive) in [19]. The growth in assay [12] was 82.3% (inactive) and 82.5% (inactive); in assay [13], 69.3% (inactive) and 45.9% (inactive); in assay [14], 113% (inactive) and 104% (inactive); in [16], 88.2% (inactive); in assay [17], 81.1% (inactive) and 92% (inactive); in assay [18], 81.4% (inactive) and 73.3% (inactive).

`CC1CCCc2sc3nc(NNC(=O)c4cnccn4)n(-c4ccccc4)c(=O)c3c21` (stereo not drawn): the growth in [1] is 26.4% (inactive) and 24.6% (inactive); in assay [2], 22.4% (inactive) and 26.2% (inactive); in [3] it was 36.4% (inactive) and 2.93% (active); in assay [4], 25.8% (inactive) and 21.6% (inactive); in assay [5], 4.39% (active) and 8.03% (active); in assay [6] it was 30% (inactive) and 27.4% (inactive). The growth is -38.3% (active) and -65.9% (active) in assay [7]; -33.9% (active) and -8.57% (active) in [8]; 0.839% (active) and 2.01% (active) in [9]; 11.7% (inactive) and 27.4% (inactive) in assay [10]; 11.3% (inactive) and 25.1% (inactive) in [11]; 20% (inactive) and 16.7% (inactive) in [12]. The growth in assay [13] is 8.23% (active) and 5.71% (active); in assay [14], 30.3% (inactive) and 37.9% (inactive); in [20], 8.58% (active) and 19.9% (inactive); in [15], 5.81% (active) and 0.832% (active); in assay [16], 27.8% (inactive); in assay [17], 3.85% (active) and 0.781% (active). Moreover, in [18], the growth was 5.36% (active) and 10.6% (inactive).
